Screening data: PubChem, Johns Hopkins Ion Channel Center
KCNQ2 pot: enhances the rat KCNQ2 potassium channel; AID 2239; hit rate 0.54% among 310,000; CHO-K1 KCNQ2, FluxOR thallium flux fluorescence; hits give high values; O88943; B-score at 10 µM;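 active = fluorescence ratio B-score at least 3 SD of library B-scores, with initial fluorescence B-score within 3 of them, cut at about 5.3 in these data; same plate scores as AID 2156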;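 note: B-score of peak minus minimum over baseline fluorescence ratio after K+ and Tl+ stimulus; positive B-score means potentiation of KCNQ2 with more thallium influx and brighter signal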
KCNQ2 inh: inhibitors of rat KCNQ2 potassium channel; O88943; CHO-K1 KCNQ2, FluxOR thallium flux, 20 min; hits give low values; B-score at 10 µM; hit rate 1.1% among 310,000; AID 2156;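 active = fluorescence ratio B-score at most minus 3 library SDs, with starting brightness B-score within 2 library SDs, cut at about -5.5 in these data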
Kir21 conf inh: confirmation of mouse Kir2.1 potassium channel inhibitors. shares compounds with KCNQ2 pot. Kir2.1-expressing cells, FluxOR thallium flux fluorescence; hits give low values. Tl flux remaining, % of negative control (hits give low values), % at 10 µM. hit rate 41% among 2,300. AID 2032;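 active = Primary-screen hit whose thallium flux fell at least 3 control SD below untreated wells in both duplicates, with normal baseline fluorescence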;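 note: 0% = blank wells without stimulus and 100% = stimulated no-compound controls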
HEK293 ctr: counter-screen for Kir2.1 inhibitors: effect in parental HEK293 cells; AID 2105; FluxOR signal as % of negative control (100 = no effect), % at 10 µM; FluxOR thallium flux fluorescence; 0% = unstimulated blank wells; shares compounds with KCNQ2 pot; hit rate 19% among 2,300;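 active = dye signal at least 3 control SD above or below untreated wells in both duplicates, raw fluorescence within 3, either direction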;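 note: percent is based on the flux ratio of peak minus minimum fluorescence over baseline F0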
CHO-K1 Tl ctr: counter-screen for KCNQ2 potentiators: effect in parental CHO-K1 cells. FluxOR thallium flux fluorescence; zero = vehicle mean+3SD, 100% = vehicle-minus-blank window. shares compounds with KCNQ2 pot. AID 2282. activity increase over 3SD of controls, % at 10 µM. hit rate 43% among 1,200;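 active = signal rise of at least 3 SD above the untreated control mean, in both duplicate wells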;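 note: counter screen of KCNQ2 potentiator hits so any rise reflects channel-independent effects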
KCNQ1 pot spec: human KCNQ1 counter-target activity of KCNQ2 potentiators | shares compounds with KCNQ2 pot | CHO KCNQ1 stable, FluxOR thallium flux fluorescence; beyond 3SD, as % of vehicle-control signal | activation over 3SD threshold, % at 10 µM | hit rate 28% among 1,200 | AID 2283;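 active = fluorescence ratio rise of at least 3 SD of vehicle wells above their mean, in both replicate wells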;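 note: 0% = vehicle mean plus 3 SD and 100% = vehicle minus unstimulated blank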
KCNQ2 pot conf: rat KCNQ2 channel potentiator confirmation. hit rate 68% among 1,200. AID 2287. potentiation, less the hit threshold, % at 10 µM. CHO-KCNQ2 cells, FluxOR thallium flux fluorescence. shares compounds with KCNQ2 pot;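 active = fluorescence ratio rising 3 SD or more over the vehicle control mean in both replicates, plus primary screen hit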;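 note: peak minus minimum thallium fluorescence divided by baseline after K/Tl stimulus; 0% = vehicle mean plus 3 SD and 100% = vehicle minus unstimulated blank difference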
Kir21 spec: mouse Kir2.1 off-target activity of KCNQ2 potentiators; shares compounds with KCNQ2 pot; HEK293 Kir2.1, FluxOR thallium flux fluorescence; activity over 3SD threshold, % at 10 µM; hit rate 2% among 1,200; AID 2345;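 active = fluorescence ratio rise of at least 3 SD above the vehicle-control mean, seen in both replicates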;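 note: 0% = vehicle mean plus 3 SD and 100% = vehicle minus no-stimulus blank window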
KCNQ2 W236L MoA: rat KCNQ2 W236L mutant potentiation by KCNQ2 potentiators. hit rate 10% among 940. CHO KCNQ2-W236L, automated patch clamp current. shares compounds with KCNQ2 pot. current increase over 3SD of negative controls (%), hits give high values, % at 25 µM;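 active = current increase at least 3 SD of the untreated controls above them in both duplicate recordings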
Target sequence (O88943 whole entry W236L, looked up): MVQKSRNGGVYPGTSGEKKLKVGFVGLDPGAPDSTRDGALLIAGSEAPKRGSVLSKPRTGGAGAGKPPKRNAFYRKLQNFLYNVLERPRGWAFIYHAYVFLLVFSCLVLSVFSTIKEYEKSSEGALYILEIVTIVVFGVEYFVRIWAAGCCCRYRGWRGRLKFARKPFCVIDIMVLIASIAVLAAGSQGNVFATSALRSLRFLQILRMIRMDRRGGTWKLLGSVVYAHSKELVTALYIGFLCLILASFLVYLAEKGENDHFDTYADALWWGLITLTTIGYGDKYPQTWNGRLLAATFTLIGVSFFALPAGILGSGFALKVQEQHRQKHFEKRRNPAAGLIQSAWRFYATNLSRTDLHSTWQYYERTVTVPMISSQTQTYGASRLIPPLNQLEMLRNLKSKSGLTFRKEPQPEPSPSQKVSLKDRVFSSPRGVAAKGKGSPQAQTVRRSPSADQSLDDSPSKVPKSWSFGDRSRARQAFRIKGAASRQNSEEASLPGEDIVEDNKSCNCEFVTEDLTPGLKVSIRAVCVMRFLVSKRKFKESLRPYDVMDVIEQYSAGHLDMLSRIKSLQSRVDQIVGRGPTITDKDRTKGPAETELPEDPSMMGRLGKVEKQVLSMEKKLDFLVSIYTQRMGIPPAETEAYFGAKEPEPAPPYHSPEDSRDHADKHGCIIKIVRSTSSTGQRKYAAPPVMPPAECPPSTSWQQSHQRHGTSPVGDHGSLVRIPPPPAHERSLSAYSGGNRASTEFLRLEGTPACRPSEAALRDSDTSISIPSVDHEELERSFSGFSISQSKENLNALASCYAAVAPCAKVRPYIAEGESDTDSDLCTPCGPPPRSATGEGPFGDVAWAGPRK
* marks the source's active call; other numbers are inactive results; i = inactive; . = not tested or not shown. Sampled rows, rich in hits. Any-hit rate of the full collection: about 1.6%.

SMILES	KCNQ2 pot	KCNQ2 inh	Kir21 conf inh	HEK293 ctr	others
Cc1ccc(NC(=O)CSc2nc(=O)n(CCCN3CCOCC3)c3c2CCCC3)cc1	2.3	i	.	.
Cc1ccc(Cl)cc1N1CCN(C(=O)c2noc(C(C)C)c2[N+](=O)[O-])CC1	.	i	.	.
CCCN(c1ccc(OCC)cc1)S(=O)(=O)c1ccc2c(c1)NC(=O)CO2	.	i	.	.
CCOC(=O)c1c(-c2cccs2)csc1NC(=O)CCCC(=O)O	0.46	i	.	.
CCC(=O)N(CCC(c1ccco1)c1ccccc1OC)Cc1cccs1 (stereo not given)	.	i	.	.
Cc1ccc(C)c(OCC(O)CN2CCC(Cc3ccccc3)CC2)c1 (stereo not given)	.	i	49%*	i
O=C1NC2(CCCCCC2)C(=O)N1Cc1ccccc1	5.6*	i	i	i	CHO-K1 Tl ctr=-14;KCNQ1 pot spec=-6;KCNQ2 pot conf=-1;Kir21 spec=-41
O=C(Nc1cnn(C23CC4CC(CC(C4)C2)C3)c1)c1cc(-c2ccccc2)on1	0.83	i	.	.
CCN(c1ccc(OC)cc1)S(=O)(=O)c1ccc2c(c1)CC(C)N2C(=O)C1CC1 (stereo not given)	.	i	.	.
Cc1ccc(NC(=O)NCCSc2ccc(C)cc2)cc1	5.5*	i	i	i	CHO-K1 Tl ctr=-4;KCNQ1 pot spec=48*;KCNQ2 pot conf=-4;Kir21 spec=-26
COc1ccc(C[C@H]2CN3C(=NC[C@@H]3C(C)C)N2C[C@H](C)NC(=O)c2ccc(C)c(Br)c2)cc1	.	i	55%*	i
NC(=O)CSc1nccn1Cc1ccccc1	0.31	i	.	.
COc1ccc(Cl)cc1NC(=O)CSC1=NN2CCCC(=O)N=C2S1	0.01	i	.	.
Cc1c(C)n(Cc2ccccc2)c2ccc(C(=O)OCCN(C)C)cc12	.	i	26%*	i
CC(C)C(NS(=O)(=O)c1cccc2nsnc12)C(=O)N1CCCCC1 (stereo not given)	.	i	.	.
COc1cccc(CNc2ccc(C)c(Cl)c2)c1	0.05	i	.	.
Cc1cc(NC(=O)CCC(=O)N(CC(=O)NC2CCCC2)c2ccc(Cl)c(Cl)c2)no1	0.47	i	.	.
Cc1cc(C)cc(OCc2nnc(SCC(=O)N3CCCCC3)o2)c1	0.11	i	.	.
Cc1ccc(S(=O)(=O)Oc2ccccc2/C=N/NC(N)=S)cc1	0.42	i	.	.
O=C(Cc1ccc(F)cc1)Nc1ccccc1N1CCCC1	11*	i	59%*	i	CHO-K1 Tl ctr=2.5*;KCNQ1 pot spec=-10;KCNQ2 pot conf=48*;Kir21 spec=-81;KCNQ2 W236L MoA=i
CCCOc1cccc(C(=O)NC(=S)Nc2cccc(C(F)(F)F)c2)c1	.	i	.	.
Cc1ccc(C(=O)OC(C)C(=O)NC2CCCCC2C)cc1S(=O)(=O)N1CCCCC1 (stereo not given)	.	i	.	.
COc1cc2nc(Nc3ccc(C)c(C)c3)nc(N)c2cc1OC	.	i	.	.
Cc1ccc2c(CN3CCCCC3C)cc(=O)oc2c1C (stereo not given)	24*	i	i	i	CHO-K1 Tl ctr=-3;KCNQ1 pot spec=-18;KCNQ2 pot conf=-27;Kir21 spec=-32
O=C(COc1ccc(F)cc1)c1ccc2c(c1)CCCC2	.	i	.	.
CCc1ccc(-c2nc(SCC(=O)N(CC)C3CCS(=O)(=O)C3)n[nH]2)cc1 (stereo not given)	.	i	.	.
COC(=O)C1=C(C)N(Cc2ccccc2)C(=NCc2ccc(OC)cc2)N[C@H]1c1cccc(F)c1	.	i	26%*	i
COc1cccc(CN2CC(C(=O)NCc3cccc(N4CCCC4)c3)CCC2=O)c1 (stereo not given)	0.45	i	.	.
